# Assay results taken from PubChem BioAssay AID1347156 (National Center for Advancing Translational Sciences (NCATS), 2019).
# Results filed as inconclusive are left out. The source made the active and inactive calls. The call rests on the fitted dose curve; in most records, active means well fitted cell-killing curve with a large enough effect; inconclusive means small, poorly fitted or top-dose-only effect; inactive means flat fitted curve, though single readings scatter.
# Assay: DAPI mCherry counterscreen qHTS for Zika virus inhibitors; further: nearly all actives have a fitted effect of over 55% in size
# Conditions: Vero cells, DAPI nuclear count cytotoxicity, imaging 48-72 h, infected with Zika reporter virus, MOI 1; series mostly up to 32.6 µM; activity change, negative = cell loss: at the top concentration
# Method in brief: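 Imaging read-out after fixation and Hoechst nuclear staining: percent infection from mCherry-positive cells (above 3 SD of negative controls) and nuclear counts. Setup: Vero cells pre-plated overnight, compound added, infected with ZIKV-mCherry (MOI 1), 48-72 hrs, 37 degrees C.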
# On the % scale 0 is the no-effect control and ±100 the full control effect; potency means the concentration at half of the fitted maximal effect.
SMILES,Potency,"activity change, negative = cell loss"
CCCCCCOc1cc2c(cc1N(C)c1ncc(C(=O)O)cn1)C(C)(C)CCC2(C)C,22.4 µM (active),–
CCC(C)CCCCC(=O)NC(CCNCS(=O)(=O)O)C(=O)NC(C(=O)NC(CCNCS(=O)(=O)O)C(=O)NC1CCNC(=O)C(C(C)O)NC(=O)C(CCNCS(=O)(=O)O)NC(=O)C(CCNCS(=O)(=O)O)NC(=O)C(CC(C)C)NC(=O)C(CC(C)C)NC(=O)C(CCNCS(=O)(=O)O)NC1=O)C(C)O (centres undefined),–,9.56% (inactive)
O=c1oc2ccccc2cc1-c1nnc(Nc2ccc(Cl)cc2Cl)s1,–,-17.8% (inactive)
CC[C@H](C)[C@H]1O[C@]2(CC[C@@H]1C)C[C@@H]1C[C@@H](C/C=C(\C)[C@@H](O[C@H]3C[C@H](OC)[C@@H](O[C@H]4C[C@H](OC)[C@@H](O)[C@H](C)O4)[C@H](C)O3)[C@@H](C)/C=C/C=C3\CO[C@@H]4[C@H](O)C(C)=C[C@@H](C(=O)O1)[C@]34O)O2,8.91 µM (active),–
COc1ccc(NS(=O)(=O)c2ccc3c(c2)[C@H]2C=CC[C@H]2[C@@H](c2ccc(C(=O)O)cc2)N3)cc1,–,-18% (inactive)
O=C(Nc1cccc(C(=O)OCc2cc(=O)n3nc(C4CC4)sc3n2)c1)c1cccc(Cl)c1,–,-11.2% (inactive)
CN(C)[C@@H]1C(=O)C(C(=O)NCN2CCCC2)=C(O)[C@@]2(O)C(=O)C3=C(O)c4c(O)cccc4[C@@](C)(O)C3C[C@@H]12 (some centres undefined),–,-14.8% (inactive)
O=C(Nc1ccc(Oc2ccc(Cl)cc2)c(Cl)c1)c1cc(I)cc(I)c1O,10 µM (active),–
CN(C)CC[C@H](CSc1ccccc1)Nc1ccc(S(=O)(=O)NC(=O)c2ccc(N3CCN(Cc4ccccc4-c4ccc(Cl)cc4)CC3)cc2)cc1[N+](=O)[O-],5.01 µM (active),–
